# Data as given in ChEMBL document CHEMBL3988442, “University of Dundee, Small-Polar-MMV Screening Library” (2021).
# For some assays here: Results with a measured potency or affinity are listed apart.
# Columns and labels:
# Design in all cases: scale not given: direction of the effect not stated beside the values
# [1] = target: Protein translocase subunit SecA (Escherichia coli (strain K12)) (UniProt P10408); experiment: Assay to Identify E. coli SecA ATPase Inhibitors; type: functional; conditions: 30 µM
# [2] = target: T1, Ubiquitin-activating enzyme e1, putative (Leishmania donovani (strain BPK282A1)) (UniProt E9BSI1); experiment: Leishmania donovani Ubiquitin Activating Enzyme (LdE1); type: functional; conditions: 30 µM
# T1 sequence (whole entry): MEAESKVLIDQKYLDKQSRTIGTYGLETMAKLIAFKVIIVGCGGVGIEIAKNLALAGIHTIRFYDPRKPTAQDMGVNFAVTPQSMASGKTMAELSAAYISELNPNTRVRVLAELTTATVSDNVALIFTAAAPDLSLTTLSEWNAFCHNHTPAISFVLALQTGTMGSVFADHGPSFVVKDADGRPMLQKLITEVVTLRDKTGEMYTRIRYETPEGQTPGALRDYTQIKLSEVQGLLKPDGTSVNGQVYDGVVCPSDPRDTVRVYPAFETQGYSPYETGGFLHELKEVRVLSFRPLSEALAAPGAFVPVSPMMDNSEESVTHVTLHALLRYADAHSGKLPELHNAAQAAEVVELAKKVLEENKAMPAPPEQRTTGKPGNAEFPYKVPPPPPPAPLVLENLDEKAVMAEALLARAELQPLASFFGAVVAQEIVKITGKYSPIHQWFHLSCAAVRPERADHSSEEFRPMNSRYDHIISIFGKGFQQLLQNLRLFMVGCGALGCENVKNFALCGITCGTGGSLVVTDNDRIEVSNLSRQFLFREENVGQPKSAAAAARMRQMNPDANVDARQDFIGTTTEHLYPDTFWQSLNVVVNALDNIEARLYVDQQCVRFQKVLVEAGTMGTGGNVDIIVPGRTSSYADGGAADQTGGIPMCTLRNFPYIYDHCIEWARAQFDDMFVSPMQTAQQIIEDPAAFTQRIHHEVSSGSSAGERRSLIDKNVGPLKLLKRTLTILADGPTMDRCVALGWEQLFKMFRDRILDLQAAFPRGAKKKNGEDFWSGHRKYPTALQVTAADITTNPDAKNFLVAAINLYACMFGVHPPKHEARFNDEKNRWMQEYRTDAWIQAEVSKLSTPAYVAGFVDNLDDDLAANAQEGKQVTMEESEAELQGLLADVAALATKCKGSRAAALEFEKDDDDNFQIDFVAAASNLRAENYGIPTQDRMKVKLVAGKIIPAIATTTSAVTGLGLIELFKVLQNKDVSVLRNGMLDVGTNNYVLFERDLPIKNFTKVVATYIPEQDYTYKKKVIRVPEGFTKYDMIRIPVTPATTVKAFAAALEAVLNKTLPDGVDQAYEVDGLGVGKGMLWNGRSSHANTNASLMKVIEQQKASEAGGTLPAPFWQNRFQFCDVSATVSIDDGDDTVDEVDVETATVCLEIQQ
# [3] = target: AMP-activated protein kinase, AMPK (Homo sapiens) (UniProt P54646+O43741+P54619+Q9UGJ0+Q9Y478+Q13131+Q9UGI9); experiment: AMP-dependent Kinase enzyme assay. An in vitro enzyme assay that detects ADP turnover that is directly proportional to AMPK activity. This uses naive AMPK that is activated during the assay with MK-8722; type: functional; conditions: 30 µM
# [4] = target: Sialic acid-binding Ig-like lectin 9 (Homo sapiens) (UniProt Q9Y336); experiment: Hs-Siglec9 ALPHAscreen SOP 20170721; conditions: 10 µM
# Trypanosoma cruzi = experiment: Trypanosoma cruzi phosphomannomutase and mannose-1-phosphate guanylyltransferase assay; type: functional; conditions: 10 µM
# [5] = target: T2, Arginase-2, mitochondrial (Homo sapiens) (UniProt P78540); experiment: in vitro enzyme assay to detect the production of urea directly proportional to the activity of Arginase II; type: functional; conditions: 33.3 µM; note: in the data most compounds retested in dose-response had high values
# T2 sequence (whole entry): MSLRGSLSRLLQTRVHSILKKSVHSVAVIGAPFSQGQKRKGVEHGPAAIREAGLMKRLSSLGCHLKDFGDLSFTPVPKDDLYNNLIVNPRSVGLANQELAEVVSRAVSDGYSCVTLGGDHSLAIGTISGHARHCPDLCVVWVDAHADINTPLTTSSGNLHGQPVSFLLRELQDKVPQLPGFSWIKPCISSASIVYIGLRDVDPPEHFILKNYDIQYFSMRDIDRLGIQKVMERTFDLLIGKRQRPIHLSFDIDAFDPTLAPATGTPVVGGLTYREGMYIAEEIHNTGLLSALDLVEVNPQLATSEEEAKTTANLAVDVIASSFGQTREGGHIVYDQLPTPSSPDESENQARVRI
# [6] = target: T3, Proteasome subunit beta (Trypanosoma cruzi) (UniProt O96673); experiment: Trypanosoma cruzi proteasome chymotrypsin-like activity (TcProtChymo) assay.; note: in the data most compounds retested in dose-response had high values; type: functional; conditions: 9.37 µM
# T3 sequence (whole entry): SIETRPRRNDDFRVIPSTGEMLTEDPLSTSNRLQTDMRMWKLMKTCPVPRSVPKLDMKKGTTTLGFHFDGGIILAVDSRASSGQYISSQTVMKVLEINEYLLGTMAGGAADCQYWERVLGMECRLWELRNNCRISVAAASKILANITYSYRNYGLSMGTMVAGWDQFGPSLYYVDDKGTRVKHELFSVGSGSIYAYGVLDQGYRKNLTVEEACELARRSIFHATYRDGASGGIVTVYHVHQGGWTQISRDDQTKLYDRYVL
# Homo sapiens = organism: Homo sapiens; experiment: To identify inhibition of the IFN signalling (Jak-Stat) pathway via expression of an eGFP reporter gene under the control of an IFN-stimulated response element (ISRE) containing MxA promoter.; type: functional; conditions: 30 µM
# [7] = target: T4, Tyrosyl-tRNA synthetase, putative (Trypanosoma cruzi (strain CL Brener)) (UniProt Q4DSP6); experiment: Trypanosoma cruzi tyrosyl tRNA synthetase (TcYRS) _High Tyrosine SOP; type: functional; conditions: 30 µM; note: in the data most compounds retested in dose-response had high values
# T4 sequence (whole entry): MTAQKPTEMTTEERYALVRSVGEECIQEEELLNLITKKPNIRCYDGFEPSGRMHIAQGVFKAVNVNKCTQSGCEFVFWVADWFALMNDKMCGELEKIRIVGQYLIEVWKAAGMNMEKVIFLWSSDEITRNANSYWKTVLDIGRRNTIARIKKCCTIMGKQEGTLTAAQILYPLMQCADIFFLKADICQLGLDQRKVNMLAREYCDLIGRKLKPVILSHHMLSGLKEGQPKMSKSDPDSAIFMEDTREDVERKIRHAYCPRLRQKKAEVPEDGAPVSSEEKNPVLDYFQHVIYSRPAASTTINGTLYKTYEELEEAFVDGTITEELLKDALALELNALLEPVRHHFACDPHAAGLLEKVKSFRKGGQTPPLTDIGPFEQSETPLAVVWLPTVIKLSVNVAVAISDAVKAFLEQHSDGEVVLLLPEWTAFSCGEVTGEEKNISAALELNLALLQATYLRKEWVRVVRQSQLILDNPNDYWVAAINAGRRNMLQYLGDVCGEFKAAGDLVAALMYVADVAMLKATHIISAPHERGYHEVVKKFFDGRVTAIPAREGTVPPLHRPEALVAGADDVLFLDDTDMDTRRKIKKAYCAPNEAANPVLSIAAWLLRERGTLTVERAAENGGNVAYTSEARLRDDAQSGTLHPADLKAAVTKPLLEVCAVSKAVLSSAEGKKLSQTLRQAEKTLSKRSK
# [8] = target: T4, Tyrosyl-tRNA synthetase, putative (Trypanosoma cruzi (strain CL Brener)); experiment: Trypanosoma cruzi tyrosyl tRNA synthetase (TcYRS) SOP; type: functional; conditions: 30 µM
# [9] = target: Chromo domain-containing protein 1 (Saccharomyces cerevisiae (strain ATCC 204508 / S288c) (Baker's yeast)) (UniProt P32657); experiment: ScCHD-1 Enzyme Inhibition Assay; type: functional; conditions: 30 µM; note: in the data most compounds retested in dose-response had high values
# Chain of Chromo domain-containing protein 1 (Saccharomyces cerevisiae (strain ATCC 204508 / S288c) (Baker's yeast)) (P32657 whole entry, the tested form may be a part): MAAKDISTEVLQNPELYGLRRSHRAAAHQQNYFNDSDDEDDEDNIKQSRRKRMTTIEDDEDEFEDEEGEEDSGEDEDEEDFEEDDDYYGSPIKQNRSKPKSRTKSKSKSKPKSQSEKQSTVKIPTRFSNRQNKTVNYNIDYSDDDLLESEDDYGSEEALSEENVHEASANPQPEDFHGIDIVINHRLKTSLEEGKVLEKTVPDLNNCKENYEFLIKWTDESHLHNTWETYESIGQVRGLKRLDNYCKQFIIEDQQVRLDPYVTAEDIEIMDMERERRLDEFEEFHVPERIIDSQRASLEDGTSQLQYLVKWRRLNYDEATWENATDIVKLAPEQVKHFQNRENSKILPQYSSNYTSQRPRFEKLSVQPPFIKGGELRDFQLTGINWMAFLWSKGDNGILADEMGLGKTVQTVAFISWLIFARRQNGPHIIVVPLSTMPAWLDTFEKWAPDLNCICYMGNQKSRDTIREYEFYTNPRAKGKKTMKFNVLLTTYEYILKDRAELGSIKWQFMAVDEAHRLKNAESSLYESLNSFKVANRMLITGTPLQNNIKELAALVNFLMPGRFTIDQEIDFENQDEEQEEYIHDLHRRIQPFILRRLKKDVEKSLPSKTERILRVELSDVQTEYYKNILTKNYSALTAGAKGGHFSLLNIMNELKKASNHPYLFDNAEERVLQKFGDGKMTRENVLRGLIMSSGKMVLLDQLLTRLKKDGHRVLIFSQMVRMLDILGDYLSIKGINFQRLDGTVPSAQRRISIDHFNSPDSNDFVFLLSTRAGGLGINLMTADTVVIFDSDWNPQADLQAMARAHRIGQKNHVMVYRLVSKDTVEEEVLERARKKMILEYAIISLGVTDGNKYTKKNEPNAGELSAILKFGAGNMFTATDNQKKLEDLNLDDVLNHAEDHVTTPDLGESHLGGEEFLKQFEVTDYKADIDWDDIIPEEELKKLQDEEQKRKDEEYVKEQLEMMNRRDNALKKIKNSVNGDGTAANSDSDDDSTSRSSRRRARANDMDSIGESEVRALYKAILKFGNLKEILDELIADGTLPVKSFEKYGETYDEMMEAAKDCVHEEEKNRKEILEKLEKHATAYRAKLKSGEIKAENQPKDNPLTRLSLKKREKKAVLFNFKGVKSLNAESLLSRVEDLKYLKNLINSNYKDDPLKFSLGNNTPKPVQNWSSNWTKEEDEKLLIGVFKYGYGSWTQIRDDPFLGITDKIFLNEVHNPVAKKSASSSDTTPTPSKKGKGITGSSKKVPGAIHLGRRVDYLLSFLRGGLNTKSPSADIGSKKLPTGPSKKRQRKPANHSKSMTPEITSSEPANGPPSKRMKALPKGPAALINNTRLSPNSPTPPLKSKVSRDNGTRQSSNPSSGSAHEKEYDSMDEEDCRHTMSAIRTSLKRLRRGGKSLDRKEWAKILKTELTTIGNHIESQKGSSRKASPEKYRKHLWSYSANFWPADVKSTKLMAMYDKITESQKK
# Chain of Protein translocase subunit SecA (Escherichia coli (strain K12)) (P10408 whole entry): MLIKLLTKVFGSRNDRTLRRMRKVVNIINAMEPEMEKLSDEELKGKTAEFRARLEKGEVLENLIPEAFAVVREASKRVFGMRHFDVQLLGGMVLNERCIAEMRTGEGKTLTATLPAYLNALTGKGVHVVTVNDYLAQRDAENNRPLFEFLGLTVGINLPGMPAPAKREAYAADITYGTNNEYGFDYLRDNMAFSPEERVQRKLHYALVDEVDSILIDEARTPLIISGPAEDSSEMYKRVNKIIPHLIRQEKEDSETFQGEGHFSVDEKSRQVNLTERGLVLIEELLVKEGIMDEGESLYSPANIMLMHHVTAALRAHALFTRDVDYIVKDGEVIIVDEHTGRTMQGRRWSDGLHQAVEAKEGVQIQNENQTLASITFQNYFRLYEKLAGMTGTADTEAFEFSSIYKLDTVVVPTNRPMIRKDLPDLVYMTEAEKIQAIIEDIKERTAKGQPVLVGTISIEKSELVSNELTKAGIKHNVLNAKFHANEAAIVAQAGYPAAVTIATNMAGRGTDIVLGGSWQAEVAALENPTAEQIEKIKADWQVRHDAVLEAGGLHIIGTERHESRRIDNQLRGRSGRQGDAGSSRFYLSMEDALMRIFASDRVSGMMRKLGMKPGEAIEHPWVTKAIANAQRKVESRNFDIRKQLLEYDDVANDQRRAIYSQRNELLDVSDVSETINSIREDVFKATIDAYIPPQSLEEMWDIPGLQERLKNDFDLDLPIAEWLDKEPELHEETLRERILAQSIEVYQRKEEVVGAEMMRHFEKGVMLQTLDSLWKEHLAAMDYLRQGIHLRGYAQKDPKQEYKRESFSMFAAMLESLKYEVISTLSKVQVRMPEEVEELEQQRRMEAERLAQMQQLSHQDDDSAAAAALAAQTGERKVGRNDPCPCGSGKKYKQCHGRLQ
# Chain of Sialic acid-binding Ig-like lectin 9 (Homo sapiens) (Q9Y336 whole entry): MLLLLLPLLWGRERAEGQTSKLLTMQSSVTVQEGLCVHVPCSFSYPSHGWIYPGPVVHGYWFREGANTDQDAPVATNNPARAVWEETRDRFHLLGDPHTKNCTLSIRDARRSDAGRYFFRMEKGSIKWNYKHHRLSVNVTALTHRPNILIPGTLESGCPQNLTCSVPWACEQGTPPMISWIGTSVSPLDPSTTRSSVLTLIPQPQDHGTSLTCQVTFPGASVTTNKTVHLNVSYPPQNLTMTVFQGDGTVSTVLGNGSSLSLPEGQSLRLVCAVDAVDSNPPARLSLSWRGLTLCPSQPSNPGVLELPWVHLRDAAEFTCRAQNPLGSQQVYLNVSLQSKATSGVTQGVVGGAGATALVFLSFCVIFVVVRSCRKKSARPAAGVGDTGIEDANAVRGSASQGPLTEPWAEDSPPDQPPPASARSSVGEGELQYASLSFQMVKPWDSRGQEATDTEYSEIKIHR
Structure (SMILES),Percent Effect [1] [%],Percent Effect [2] [%],Percent Effect [3] [%],Percent Effect [4] [%],Percent Effect (Trypanosoma cruzi) [%],Percent Effect [5] [%],Percent Effect [6] [%],Percent Effect (Homo sapiens) [%],Percent Effect [7] [%],Percent Effect [8] [%],Percent Effect [9] [%]
Cc1n[nH]cc1C(=O)N1CCCC(n2nnc3cc(F)ccc32)C1 (centres undefined),-5.29,5.33,7.57,-0.922,6.5,-3.5,11.7,5.51,5.32,11.5,-7.34
O=C(NCc1ccccn1)c1nnn(-c2ccc(Br)cc2)n1,-3.5,18.2,-2.49,-2.46,1.68,-5.81,13.2,16.1,5.29,11.5,-12.6
O=C(Cc1ccsc1)N1CCn2cc(CN3CCCC3)nc2C1,-1.1,8.22,-4.43,11.5,8.33,-9.98,20.1,-16,14.6,23.5,-4.19
COc1ccc(C(=O)N(C)Cc2nnc3ccccn23)c(OC)c1,-4.19,-5.2,1.07,4.72,2.06,-1.47,12.5,-2.12,2.86,14.1,-15.8
